# According to PubChem BioAssay (NCATS):
# Results filed as inconclusive are left out. A call without a number means that no potency is given here. Calls of active or inactive are those of the source. Calls come from the whole dose curve; as a rule, active = well fitted curve in the direction sought with a large enough effect; inconclusive = small, poorly fitted or top-dose-only effect, or another doubt; inactive = no such curve, though single readings can be large; an effect the other way counts as inactive or inconclusive.
# Tested on: Zika virus NS2B-NS3 protease
# Assay: Primary screen GU AMC qHTS for Zika virus inhibitors (AID 1347154); note: nearly all actives have a fitted effect of over 70% in size
# Details: Zika NS2B-NS3 unlinked protease, AMC fluorogenic substrate; series mostly up to 54.1 µM
# Method in brief: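 Unlinked Zika NS2B hydrophilic domain–NS3 protease complex at 25 nM in 10 mM Tris-HCl pH 8.0, 0.01% Tween 20, with an AMC peptide substrate. Fluorescence change (340/450 nm) over 15 min at room temperature, normalized to controls, fitted to 4-parameter Hill.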
row,SMILES,Potency
1,O=S(=O)(NCCNC/C=C/c1ccc(Br)cc1)c1cccc2cnccc12,inactive
2,Cc1cc(F)c(Nc2ncnc3cc(OCc4ccccc4)ccc23)cc1O,inactive
3,c1ccc(-c2[nH]ncc2-c2ccnc3ccccc23)nc1,inactive
4,O=c1cc(N2CCNCC2)oc2c(-c3ccccc3)cccc12,inactive

# Tested on: not listed separately
# Assay: qHTS to identify inhibitors of the type 1 interferon - major histocompatibility complex class I in skeletal muscle: primary screen against the NCATS Mechanism Interrogation Plate v5.0 (MIPE) Libary (AID 1347411); note: nearly all actives have a fitted effect of over 65% in size; note: potency is the fitted concentration of half-maximal effect
# Details: iHSKM cells + IFN-b, HiBiT-tagged MHC-I luminescence, 24 h; series mostly up to 45.8 µM
# Method in brief: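 Immortalized human myoblasts (C25cl48) with HiBit knocked into endogenous HLA-B*08:01 were stimulated with 4 ng/ml IFN-beta and given compounds in 11-point 1:3 titration from 46 uM. After 24 h at 37 C, lytic HiBiT luminescence was read.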
row,SMILES,Potency
1,O=S(=O)(NCCNC/C=C/c1ccc(Br)cc1)c1cccc2cnccc12,inactive
2,CC(C)=CCC/C(C)=C/CC/C(C)=C/CSc1ccccc1C(=O)O,inactive
3,CN(C)Cc1cccc(N=C(c2ccccc2)c2c(O)[nH]c3cc(C(N)=O)ccc23)c1,inactive
4,Cc1ccc(Nc2ncc3c(n2)N(C)C(=O)N(c2cc(NC(=O)c4cccc(C(F)(F)F)c4)ccc2C)C3)cn1,0.0658 µM (active)
5,CCCCCCCCCCCCCCCCOCCCOP(=O)(O)COC(CO)Cn1ccc(N)nc1=O (centres undefined),inactive
6,CNC(=O)c1c(C)oc2cc(Oc3ncnc4cc(OC)c(OC)cc34)ccc12,inactive
7,COCc1c(-c2ccc(NC(=O)Nc3cc(C(F)(F)F)ccc3F)c(F)c2)c2c(N)ncnn2c1CN1CCOCC1,3.3 µM (active)
8,Cn1cc(-c2cc(Oc3cc(F)c(NC(=O)C4(C(=O)Nc5ccccc5)CC4)cc3F)ccn2)cn1,29.4 µM (active)
9,COc1cc(OC)cc(N(CCNC(C)C)c2ccc3ncc(-c4cnn(C)c4)nc3c2)c1,13.1 µM (active)
10,O=C(NOCCO)c1cc(CN2OCCCC2=O)c(F)c(F)c1Nc1ccc(I)cc1F,inactive
